Drawing on ChEMBL document CHEMBL3988442, “University of Dundee, Small-Polar-MMV Screening Library” (2021), this text covers Percent Effect for 40 compounds.

Structures are written as SMILES.

In this experiment the target is AMP-activated protein kinase, AMPK (Homo sapiens) (UniProt P54646+O43741+P54619+Q9UGJ0+Q9Y478+Q13131+Q9UGI9). Briefly: AMP-dependent Kinase enzyme assay. An in vitro enzyme assay that detects ADP turnover that is directly proportional to AMPK activity. This uses naive AMPK that is activated during the assay with MK-8722. Type of experiment: functional. Further details: scale not given: direction of the effect not stated beside the values. The settings on record: 30 µM.
Regarding `COc1nsc2nc(C3CCCN3c3ncccn3)ccc12` (stereo not given), the Percent Effect was determined as 13.7%.
The figure for `CC(OCC1CC1)C(=O)Nc1ccn(Cc2ccccc2)n1` (stereo not given) is 2.88%; for `Cc1nc(O)cc(CN2C[C@H](NC(=O)C3CCC3)[C@@H](C3CC3)C2)n1` it is -2.67%; for `CC(=O)c1sc(C(NC(=O)c2ccccc2)C2CC2)nc1C` (stereo not given) it is -2.1%.
Under `c1ccc(C2CN(C3CC3)CC3(CCN(Cc4ncc[nH]4)CC3)C2)cc1` (stereo not given) stands 6.22%; under `CN1CCN(CCNC(=O)c2sccc2C2CC2)CC1`, 3.89%; under `Cc1ccc(C(=O)NC2CCN(C(C)C)C2)c(=O)[nH]1` (stereo not given), -2.69%.
Regarding `O=C(Cc1c(F)cccc1Cl)Nc1cccc(N2CCCC2)c1`, the Percent Effect is -5.51%.
`Cc1nnc(-c2cccc(C#N)c2)n1C1CCN(C(C)C)C1=O` (stereo not given): the Percent Effect stood at 7.44%.
For `c1cnn(C2CN(c3nc(-c4ccncc4)nc4c3CCC4)C2)c1`, the Percent Effect was 1.13%.
With `O=C(CCn1ccnn1)N1CCCC(n2cncn2)C1` (stereo not given), the Percent Effect is 14.6%.
Take `COCCC1(C(=O)O)CCCN(c2cc(C)c3ccccc3n2)C1` (stereo not given): the Percent Effect was determined as 3.66%.
For `C[S+]([O-])c1cccc(NC(=O)N[C@H](CCO)c2ccccc2)c1` (stereo not given in full), the Percent Effect was -2.38%.
The figure for `Cn1ccnc1-c1cnn(CC(=O)Nc2ccnn2C)c1` is -2.32%.
As to `OCc1cccc(OCc2ccon2)c1`, the Percent Effect is 4.35%.
`Cn1cc(CN2CCC(c3ncc(Cl)cc3S(C)(=O)=O)CC2)cn1`: the Percent Effect turned out to be 9.1%.
Under `O=C1CN(C(=O)CC2C(=O)NCCN2CC2CCCCC2)CCN1` (stereo not given) stands -5.33%; under `COc1nc(C)ccc1CNC(=O)NC(c1ncc(C)s1)C1CC1` (stereo not given), -2.14%; under `Cc1cc(C(=O)NCCN2CCCCC2C)nn1C(C)(C)C` (stereo not given), 1.65%.
Consider `O=C(COc1ccc(F)cc1F)N1CCOCC(O)(CN2CCCC2)C1` (stereo not given), for which the Percent Effect came out at 8.54%.
For `Cc1cc(CNC(=O)NCCC(=O)N2CCCc3ccccc32)no1`, the Percent Effect was -5.1%.
Under `Cc1noc(-c2ccc(N(C)Cc3ccncn3)nc2)n1` stands 0.463%; under `CN1CCCCC1(C)C(=O)N1CCC(c2ccccn2)CC1` (stereo not given), -3.58%; under `CNc1cc2c(nn1)CCN(C(=O)c1ccc(-n3cccn3)nc1)C2`, -15.7%.
For `CCOCCC(=O)NCC1CCCO1` (stereo not given), the Percent Effect is 0.034%.
For the compound `CCC(Nc1ccc(CCN2CCOCC2)cc1)C(N)=O` (stereo not given), the Percent Effect was -3.46%.
Consider `Cc1nc(NC(=O)C(C)N(C)Cc2cccc(C#N)c2)sc1C` (stereo not given), for which the Percent Effect is 7.53%.
Regarding `COc1c(C2CCCN2CC(=O)Nc2nccs2)c(C)nn1C` (stereo not given), the Percent Effect is 7.38%.
Consider `CCCN(CCO)C(=O)c1cc(COc2ccc3c(c2)CCCC3)on1`, for which the Percent Effect amounted to 5.46%.
Under `CCOCCCNCc1cc(O)c2cc(C)ccc2n1` stands -9.04%; under `Cc1nn(C(C)C)c(C)c1CN1CCN(C2CCCCC2)C(=O)C1`, 8.49%.
Regarding `CN(C)c1ncccc1NC(=O)COC1CCCC1`, the Percent Effect was found to be 6.19%.
Take `COc1c(C2CCCN2CC(=O)N(C)c2nccs2)c(C)nn1C` (stereo not given): the Percent Effect worked out at 5.92%.
`Cc1cc(C(=O)N2C[C@@H](CN(C)CCN(C)C)[C@@H](CO)C2)nc(C)n1`: the Percent Effect was -14.8%.
For `Cc1ccc(-c2nc(C(=O)N(C)CC(=O)N(C)C)cs2)c(C)c1`, the Percent Effect is -3.64%.
As to `C[C@@H]1CN(C(=O)C2(Cn3cccn3)CC2)C[C@@]1(O)C1CCC1`, the Percent Effect is 5.58%.
Under `O=C(CCn1cncn1)NCCOc1cccc(Cl)c1` stands -7.83%.
Under `CNC(=O)CN(C)C(=O)c1ccc(-c2nc(C)cs2)cc1` stands -2.2%.
On to `O=C1CN(C(=O)CC2c3ccccc3CCc3ccccc32)CCN1`, for which the Percent Effect was found to be 30.9%.
`O=C1CN(Cc2cn(CC3CCN(C4CCSCC4)CC3)nn2)CCN1`: the Percent Effect was -3.51%.
